In the first experiment the test system is Staphylococcus aureus. Description: Antibacterial activity against Staphylococcus aureus MRSA ATCC 43300 (CO-ADD:GP_020); MIC in CAMBH media using NBS plates, by Resazurin F(560/590). Conditions: Concentration 20 uM, ASSAY_TEST Inhibition of Bacterial Growth, detection method Resazurin, Fluorescence (ex560/em590), MEDIA CAMHB, plate type 384well, CORNING #3640, time 18 hr. The class given is functional. For orientation: Alamar Blue is a resazurin reagent that responds to reducing activity.
The Inhibition is the change of the read-out against control, counted positive when it falls. For the compound `CC1(C)C2CCC(CN=C(N)CSS(=O)(=O)O)C1C2` (centres undefined), the Inhibition is recorded as 18.41%.
Still for that read-out and setting: for `C[C@@H]1C[C@H]2OC(=O)[C@@]3(C)CCC[C@@](C)([C@@H]23)[C@@]1(O)CCc1ccoc1` the value was -8.43%.
Consider `c1cc(-n2nnc3cnccc32)ccn1`, for which the Inhibition is 13.16%.
Same read-out and setting: next, `Cn1c(=O)c2c(nc(N3CCOCC3)n2C)n(C)c1=O`: 9.23%.
The same measure, in the same setting: for `CC(=O)Oc1ccc(OC(C)=O)c2c1CC1(C)OC1(C)C2` (centres undefined) the value was 13.73%.
On the same count and under the same terms, for `COc1cnc(SC)nc1Nc1ccc(C#N)cc1` the value was 3.83%; for `CCN(CC)C(=O)Cn1ccc(NC(C)=O)nc1=O`, -5.08%.
For `O=C1c2ccccc2C(=O)c2[nH]cnc21`, the Inhibition was -4.2%.
On the same count and under the same terms, next, `S=C(Nc1ccccc1)Nc1nccs1`: -6.83%.
On the same count and under the same terms, next, `O=c1[nH]cc(Cl)cc1Cl`: 16.39%; `CC(=O)Nc1ccc(S(=O)(=O)N/N=c2/sc3ccccc3n2C)cc1N`: 12.5%.
Still for that read-out and setting: for `Oc1ccc(N/C(S)=N/c2ccccc2)cc1` the value was -2.99%; for `CC(C)COc1nc2c(c(=O)n(C)c(=O)n2C)n1C`, -1.72%.
Regarding `Cc1ccc(S(=O)(=O)CCOC(=O)CNC(=O)OCc2ccccc2)cc1`, the Inhibition is listed as 0.28%.
The same measure, in the same setting: next, `N#CC1=C(Nc2ccccc2Cl)SC(c2ccccc2O)NC1=O` (centres undefined): 1.74%.
Still for that read-out and setting: next, `CC(C)(C)CC(C)(C)n1nnnc1N`: 12.74%; `c1ccc(Sc2ncccn2)nc1`: 20.57%; `Cc1ccc(/N=N/c2ccc(N)cc2C)c(S(N)(=O)=O)c1`: -7.58%.
For `CC(=C/c1ccccc1)/C=C1/NC(=S)NC1=O`, the Inhibition is reported as 2.65%.
On the same count and under the same terms, next, `Cc1cn(C2CC(O)C(CO)O2)c(=O)n(Cc2ccccc2)c1=O` (centres undefined): 4.94%.
In the case of `COC1OCC(O)C(NC(=O)N(C)N=O)C1O` (centres undefined), the Inhibition was -1.39%.
On the same count and under the same terms, next, `Cc1cccc2cc3cccc(C)c3nc12`: -5.52%; `O=C(Nc1ccc(NC(=O)c2ccncc2)cc1)c1ccncc1`: 23.04%.
Still for that read-out and setting: next, `COc1cc(NC(=O)CCl)ccc(=O)c1`: -5.48%.
Still for that read-out and setting: for `O=[N+]([O-])c1ccc(-c2ncc(-c3ccc(Br)cc3)o2)cc1` the value was 5.59%; for `COc1ccc(Cc2nnc(SC)n2-c2ccc(F)cc2)cc1OC`, 7.78%; for `O=C(Oc1ccccc1)c1cccc2cccc(C(=O)Oc3ccccc3)c12`, 17.84%.
As to `N#Cc1ccc(NC2c3ccccc3CC2O)cc1` (centres undefined), the Inhibition was -13.68%.
Same read-out and setting: next, `COc1cc2c(c3c1c(=O)c1cccc(F)c1n3C)C=CC(C)(C)O2`: 18.94%; `CC(C)(C)C(=O)/C=C/c1ccc(Oc2ccccc2)cc1`: 7.11%; `Cc1cnc2cc(Cl)ccc2c1SCC(=O)O`: 2.5%.
On to `O=C(Nc1ccc(F)cc1)OCCOc1ccc([N+](=O)[O-])cc1`, for which the Inhibition was found to be 6.26%.
On the same count and under the same terms, for `NC(=O)c1ccc(Oc2ccc(C(N)=O)cc2)cc1` the value was 7.05%; for `CCSc1ncc(CO)c(N)n1`, 4.68%.
The same measure, in the same setting: next, `CCN(CC)CCN1C(=O)c2cccc3cc(N)cc(c23)C1=O`: -0.77%; `CC(C)(C)N1CC(OC(N)=O)C1`: 21.14%; `NC(=O)/C(=C\c1ccncc1)c1cccc2ccccc12`: 3.23%.

The next experiment concerns Acinetobacter baumannii. Description: Antibacterial activity against Acinetobacter baumannii ATCC 19606 (CO-ADD:GN_034); MIC in CAMBH media using NBS plates, by Resazurin F(560/590). The format is functional. The note with it: Concentration 20 uM, ASSAY_TEST Inhibition of Bacterial Growth, detection method Resazurin, Fluorescence (ex560/em590), MEDIA CAMHB, plate type 384well, CORNING #3640, time 18 hr.
On to `CC1(C)C2CCC(CN=C(N)CSS(=O)(=O)O)C1C2` (centres undefined), for which the Inhibition was 14.08%.
Same read-out and setting: next, `C[C@@H]1C[C@H]2OC(=O)[C@@]3(C)CCC[C@@](C)([C@@H]23)[C@@]1(O)CCc1ccoc1`: -3.35%; `c1cc(-n2nnc3cnccc32)ccn1`: -18.41%.
The same measure, in the same setting: for `Cn1c(=O)c2c(nc(N3CCOCC3)n2C)n(C)c1=O` the value was 6.55%; for `CC(=O)Oc1ccc(OC(C)=O)c2c1CC1(C)OC1(C)C2` (centres undefined), 5.72%.
Same read-out and setting: for `COc1cnc(SC)nc1Nc1ccc(C#N)cc1` the value was 28.01%; for `CCN(CC)C(=O)Cn1ccc(NC(C)=O)nc1=O`, -19.36%; for `O=C1c2ccccc2C(=O)c2[nH]cnc21`, -6.06%.
As for `S=C(Nc1ccccc1)Nc1nccs1`, the Inhibition is recorded as 13.46%.
The same measure, in the same setting: for `O=c1[nH]cc(Cl)cc1Cl` the value was -19.78%; for `CC(=O)Nc1ccc(S(=O)(=O)N/N=c2/sc3ccccc3n2C)cc1N`, 3.99%; for `Oc1ccc(N/C(S)=N/c2ccccc2)cc1`, 11.99%.
As for `CC(C)COc1nc2c(c(=O)n(C)c(=O)n2C)n1C`, the Inhibition is 11.63%.
On the same count and under the same terms, next, `Cc1ccc(S(=O)(=O)CCOC(=O)CNC(=O)OCc2ccccc2)cc1`: 8.19%; `N#CC1=C(Nc2ccccc2Cl)SC(c2ccccc2O)NC1=O` (centres undefined): -8.74%; `CC(C)(C)CC(C)(C)n1nnnc1N`: -17.3%.
Same read-out and setting: for `c1ccc(Sc2ncccn2)nc1` the value was -8.37%.
Still for that read-out and setting: next, `Cc1ccc(/N=N/c2ccc(N)cc2C)c(S(N)(=O)=O)c1`: -6.13%.
On to `CC(=C/c1ccccc1)/C=C1/NC(=S)NC1=O`, for which the Inhibition was 4.35%.
Still for that read-out and setting: next, `Cc1cn(C2CC(O)C(CO)O2)c(=O)n(Cc2ccccc2)c1=O` (centres undefined): 6.87%.
Same read-out and setting: for `COC1OCC(O)C(NC(=O)N(C)N=O)C1O` (centres undefined) the value was 15.65%; for `Cc1cccc2cc3cccc(C)c3nc12`, -11.71%.
Same read-out and setting: next, `O=C(Nc1ccc(NC(=O)c2ccncc2)cc1)c1ccncc1`: -1.2%.
With `COc1cc(NC(=O)CCl)ccc(=O)c1`, the Inhibition came out at 6.09%.
The same measure, in the same setting: for `O=[N+]([O-])c1ccc(-c2ncc(-c3ccc(Br)cc3)o2)cc1` the value was 6.16%.
On the same count and under the same terms, for `COc1ccc(Cc2nnc(SC)n2-c2ccc(F)cc2)cc1OC` the value was -2.89%; for `O=C(Oc1ccccc1)c1cccc2cccc(C(=O)Oc3ccccc3)c12`, 0.5%.
Still for that read-out and setting: for `N#Cc1ccc(NC2c3ccccc3CC2O)cc1` (centres undefined) the value was -7.5%; for `COc1cc2c(c3c1c(=O)c1cccc(F)c1n3C)C=CC(C)(C)O2`, 5.21%; for `CC(C)(C)C(=O)/C=C/c1ccc(Oc2ccccc2)cc1`, -6.09%.
In the case of `Cc1cnc2cc(Cl)ccc2c1SCC(=O)O`, the Inhibition was 10.23%.
Same read-out and setting: for `O=C(Nc1ccc(F)cc1)OCCOc1ccc([N+](=O)[O-])cc1` the value was 5.22%.
Still for that read-out and setting: next, `NC(=O)c1ccc(Oc2ccc(C(N)=O)cc2)cc1`: 9.37%; `CCSc1ncc(CO)c(N)n1`: -13.15%; `CCN(CC)CCN1C(=O)c2cccc3cc(N)cc(c23)C1=O`: 7.97%.
Still for that read-out and setting: for `CC(C)(C)N1CC(OC(N)=O)C1` the value was -14.09%; for `NC(=O)/C(=C\c1ccncc1)c1cccc2ccccc12`, -18.71%.

The values are drawn from ChEMBL document CHEMBL4296182, “CO-ADD screening of NIH NCI Diversity Set V”.
